TRb SRC2 PPI: inhibitors of human thyroid hormone receptor beta-SRC2 interaction; P10828; TRbeta-SRC2 peptide binding, fluorescence polarization; receptor liganded with 1 µM T3; Potency, µM (titrated, usually from 106 µM), for the others: at the top dose activity change, negative = inhibition, most hits filed as inhibitors; 0.065% of 280,000 active; AID 1469;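 note: plate controls were bound peptide for no effect and peptide without receptor for full effect; nearly all actives have a fitted effect of over 50% in size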
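Binding of a 20-amino-acid Texas Red SRC2 peptide (20 nM) to TRb ligand-binding domain (0.6 uM) with agonist T3 at 1 uM was followed by fluorescence polarization after a 5 hr room-temperature incubation.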
TexasRed fluor: Texas Red fluorescence interference in TRb-SRC2 counter-screen; TRb/SRC2 Texas Red total fluorescence interference; Potency, µM (highest dose often 106 µM), for the others: at the top dose fluorescence change, negative = quenching; 0.29% of 280,000 active; AID 1479; active = well fitted curve in either direction with a large enough effect; inconclusive = small, poorly fitted or top-dose-only effect
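Human TRβ ligand-binding domain (0.6 uM) and Texas Red SRC2 peptide (20 nM) in Tris buffer with 1 uM T3 and 5% DMSO were incubated with pinned compound for 5 hr at ambient temperature. Total fluorescence was computed as S + 2P (555/632 nm).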
Tau fibril FP: tau fibrillization inhibition (FP). P10636. K18 P301L tau heparin fibrillization, Alexa594 FP, 6 h. Potency, µM (top dose mostly 57.7 µM), for inactives: at the highest dose activity, negative = inhibition, hits mostly inhibitors. 0.39% of 280,000 active. AID 1468; note: nearly all actives have a fitted effect of over 55% in size
Target sequence (P10636 561-689 P618L limits assumed): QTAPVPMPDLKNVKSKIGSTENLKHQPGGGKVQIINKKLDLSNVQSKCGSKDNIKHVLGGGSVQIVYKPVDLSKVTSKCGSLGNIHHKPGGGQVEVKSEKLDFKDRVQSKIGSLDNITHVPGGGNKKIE
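Quantitative HTS format: compounds meet 15 uM recombinant K18 P301L tau and Alexa 594-tau tracer in 100 mM sodium acetate pH 7; 20 uM heparin triggers fibrillization at 37 C over 6 hr; FP gives the signal.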
Tau fluor counter: counter-screen for tau fibril formation inhibitors | tau K18 P301L Alexa594 fluorescence, heparin fibrillization | Potency, µM (highest dose often 57.7 µM), inactives show top-dose activity change, negative = decrease | 0.93% of 280,000 active | AID 1463; note: nearly all actives have a fitted effect of over 55% in size
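Human K18 P301L tau (15 uM unlabeled plus 0.24 uM Alexa 594-labeled, final) in 100 mM sodium acetate pH 7 was mixed with compound and 20 uM heparin and incubated 6 hr at 37 C.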
Tau fibril ThT: inhibitors of human tau fibril formation, thioflavin T binding; AID 1460; recombinant tau K18 P301L, heparin-induced fibrillization, ThT fluorescence; Potency, µM (titrated, usually from 57.4 µM), for inactives: at the top dose activity, negative = inhibition, most hits filed as inhibitors; 2.1% of 270,000 active; note: nearly all actives have a fitted effect of over 55% in size
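ThT emission at 510 nm, taken 1 hr after adding 30 uM dye, quantifies aggregates formed when 20 uM heparin acts on human tau K18 P301L for 6 hr at 37 C.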
The depositor's hits bear a star; ? = inconclusive; . = no result shown; [ ] = dose if it differs, or a comment. A selection: hits, their analogues and other compounds. The true share with any hit is near 3.1%. Unless noted, calls come from the whole dose curve; as a rule, active = well fitted curve in the direction sought with a large enough effect; inconclusive = small, poorly fitted or top-dose-only effect, or another doubt; inactive = no such curve, though single readings can be large; an effect the other way counts as inactive or inconclusive. Unless noted, % is set by controls: 0 for no effect and ±100 for the full control effect; potency is the fitted concentration of half-maximal effect.

SMILES | TRb SRC2 PPI | TexasRed fluor | Tau fibril FP | Tau fluor counter | Tau fibril ThT
CC(C)O.CC(C)O.CC(C)O.CC(C)O.[Ti] | -2%[201 µM] | -2%[201 µM] | . | . | .
CCc1ccc(CN(C(=O)c2nc(SC)ncc2Cl)C2CCS(=O)(=O)C2)cc1 (stereo not given) | -13% | ? | -2% | -17% | -9%
c1ccc(CN=C2NN=C(c3ccccc3)CS2)cc1 | 1% | -6% | -6% | -17% | ?
COc1ccc(C)cc1NC(=O)NCc1cccn1Cc1ccccc1 | -4% | -1% | -6% | -16% | 1%
O=C(/C=C/c1cccc(F)c1)c1ccc(N2CCOCC2)cc1 | 5% | 2% | 1% | ? | 13µM*
Cc1cc(C)c(S(=O)(=O)ON2C(=O)c3ccccc3C2=O)cc1C | -13%[53 µM] | 0%[53 µM] | ? | -9% | ?
CC(C)N1CCc2c(sc(NC(=S)NC(=O)c3ccccc3)c2C#N)C1 | 2% | 5% | 10% | ? | ?
CCCSc1nnc(NC(=O)c2sc3nc(-c4cccs4)ccc3c2N)s1 | -1% | -10% | -4% | ? | 7.9µM*
O=C1c2ccccc2-c2c1cccc2C(=O)N1CCCCC1 | 3% | -2% | -3% | -12% | -11%
CCC1=NN2C(=N)/C(=C\c3ccc(OCc4cc(=O)n5nc(CC)sc5n4)c(OC)c3)C(=O)N=C2S1 | 4% | -2% | -11% | -22% | 11µM*
N#C/C(=C\c1ccc([N+](=O)[O-])o1)c1nc2ccccc2[nH]1 | 2% | 6% | ? | 11µM*[quencher] | 7.1µM*
CC(=O)N1CCN(c2ccc(Nc3nc(C)nc4c3oc3ccccc34)cc2)CC1 | -1% | -12% | 2% | ? | 8.9µM*
CCc1ccc2oc(-c3ccc(OC)cc3)cc(=Nc3cccc(C(=O)O)c3)c2c1 | 0% | -1% | -10% | -20% | ?
CCOc1ccccc1C(=O)Nc1cc(Cl)ccc1O | 10% | -3% | ? | 18µM*[quencher] | ?
CCc1nn2c(=O)cc(COc3ccc(/C=C4\C(=N)N5N=C(CC(C)C)SC5=NC4=O)cc3)nc2s1 | -8% | -6% | -4% | -2% | ?
COc1cc2c(C=O)c3c4c(cc(OC)c(OC)c4c2cc1OC)CCN3C | -25% | -1% | -8% | ? | 14µM*
COc1cc(C2CC(=O)Nc3c2c(C)nn3-c2nncc(-c3ccccc3)n2)cc(OC)c1OC (stereo not given) | 7% | -2% | ? | -23% | ?
CC(C)(C)NC(=O)C(c1cccnc1)N(C(=O)c1ccc(Cl)nc1)C1CCCC1 (stereo not given) | -10%[53 µM] | -2%[53 µM] | -65% | -37% | 13µM*
CCOC(=O)[C@]1(C(NC(=O)OC)c2ccccc2)CCCC1=O (stereo not given in full) | -5%[11.2 µM] | 3%[11.2 µM] | 2%[11.6 µM] | 12%[11.6 µM] | 5%[11.5 µM]
COc1ccc(-c2nc(SCC(=O)NC3CCCC3)c(-c3ccc(F)cc3)[nH]2)cc1 | -4% | -4% | 8% | 14µM*[quencher] | ?
Cc1ccc(N2CSC3=C(C#N)C(c4cccs4)CC(=O)N3C2)cc1 (stereo not given) | 0% | -2% | ? | -20% | ?
COc1cccc2c1C(=O)c1c(O)c3c(c(O)c1C2=O)C[C@@](O)(C(=O)CO)C[C@@H]3OC1CC(N)C(O)C(C)O1 (stereo not given in full) | 20µM* | 32µM*[fluorescent] | . | . | .
Cc1ccc(-n2nc3c(N4CCCC(C(=O)NCc5ccc(Cl)cc5)C4)nnc(C)c3c2C)cc1 (stereo not given) | -9% | 0% | 1% | -8% | -18%
O=c1cc(-c2ccccc2O)oc2c(O)c(O)ccc12 | 3% | -9% | 13µM* | ? | 11µM*
Cc1ccccc1-c1ccnc2c(-c3ccc(F)cc3)c(C)nn12 | -17% | 11µM*[quencher] | -4% | ? | ?
CSc1nc2ccc(NS(=O)(=O)c3ccccc3F)cc2s1 | -4% | -4% | 3% | -11% | -5%
COc1cccc(C2=CC(c3ccccc3F)n3ncc(C(=O)Nc4ccc(F)cc4)c3N2)c1 (stereo not given) | 9% | -8% | ? | ? | -11%

Screening results from PubChem.
